Only some compounds are listed: those with a hit (about 9% of all), similar ones and a draw of the others.
IMPase inh = IMPase inhibition in cells | P97697 | CHO-M1 cells, IP1 accumulation, HTRF TR-FRET ratio | inhibition (IP1 accumulation), % at 46.1 µM | 120,000 tested, under 10 active; active = well fitted curve in the direction sought with a large enough effect in the signal ratio, not every such curve was filed as active; inconclusive = small, poorly fitted or top-dose-only effect, or a change in a side signal; inactive = no such curve, though single readings can be large or run the other way; the % refers to the signal ratio;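 also: cells stimulated with carbachol in lithium chloride buffer; higher means more IMPase inhibition seen as more IP1 and lower FRET ratio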
Target sequence (P97697 whole entry, looked up): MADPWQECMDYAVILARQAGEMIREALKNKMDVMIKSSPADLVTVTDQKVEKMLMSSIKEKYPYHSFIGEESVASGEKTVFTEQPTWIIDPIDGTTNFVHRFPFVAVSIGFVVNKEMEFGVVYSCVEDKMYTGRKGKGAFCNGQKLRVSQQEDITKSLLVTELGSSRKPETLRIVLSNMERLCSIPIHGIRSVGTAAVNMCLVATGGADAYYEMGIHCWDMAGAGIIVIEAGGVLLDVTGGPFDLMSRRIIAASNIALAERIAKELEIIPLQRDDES
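Measured: the HTRF emission ratio (665/620 nm) plus the 620 nm donor channel, each fitted to the Hill equation to give AC50. Cells were CHO-M1 given compounds up to 46 uM and a 30 min carbachol stimulation at 37C.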
HPGD inh = blocks human HPGD enzyme activity; P15428; purified HPGD, NADH fluorescence kinetic, PGE2 substrate; Potency, µM, usual class: inhibitors; 150,000 tested, 4.3% active
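NADH formation kinetics: reaction with 30 uM PGE2 and 1 mM NAD+ (final), 20 nM enzyme, Tris-HCl pH 8 with Tween 20, after 15 min compound preincubation at room temperature. Fluorescence change, last versus first of five reads.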
ALDH1A1 inh = inhibitors of human aldehyde dehydrogenase 1A1 | P00352 | Purified ALDH1A1, NADH fluorescence, propionaldehyde substrate | Potency, µM (doses to about 75.3 µM), hits mostly inhibitors | 220,000 tested, 7.3% active
Target sequence (P00352 whole entry, looked up): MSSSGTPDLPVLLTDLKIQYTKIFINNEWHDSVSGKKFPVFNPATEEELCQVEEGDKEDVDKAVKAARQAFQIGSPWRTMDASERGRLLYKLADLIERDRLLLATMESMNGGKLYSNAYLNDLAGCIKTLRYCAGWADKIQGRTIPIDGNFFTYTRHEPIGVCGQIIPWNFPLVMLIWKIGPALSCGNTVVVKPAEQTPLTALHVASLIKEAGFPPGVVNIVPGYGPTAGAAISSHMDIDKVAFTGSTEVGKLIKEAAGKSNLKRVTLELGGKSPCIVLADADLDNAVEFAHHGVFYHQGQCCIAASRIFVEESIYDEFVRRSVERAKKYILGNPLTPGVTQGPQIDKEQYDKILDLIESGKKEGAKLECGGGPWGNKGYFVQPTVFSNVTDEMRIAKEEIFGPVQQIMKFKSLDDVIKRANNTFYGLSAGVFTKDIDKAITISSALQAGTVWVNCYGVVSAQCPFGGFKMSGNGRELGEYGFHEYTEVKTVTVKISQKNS
Large screens that a line does not name were inactive. Unless noted, calls follow the shape of the dose curve; as a rule, active = well fitted inhibition curve with a large enough effect (not every such curve was filed as active); inconclusive = small, poorly fitted or top-dose-only effect, or another doubt; inactive = no such curve, though single readings can be large or run the other way.

COC(=O)CSC1=C(C#N)C(=O)NC(c2ccccc2)S1 (centres undefined)	ALDH1A1 inh 24µM
CC(=O)c1sc2nc(CSc3nnnn3-c3ccccc3)[nH]c(=O)c2c1C	ALDH1A1 inh 25µM (no result: IMPase inh, HPGD inh)
CC(=NC(C)C)C1=C(O)C(C)OC1=O (centres undefined)	none (no result: IMPase inh)
COC(=O)C1=C(C)NC(C)=C(C(=O)OC)C1c1ccc2ccccc2n1	none
C=CCNC(=O)C1CCN(c2c([N+](=O)[O-])cc(C(F)(F)F)cc2[N+](=O)[O-])CC1	none
Cc1ccc(-c2cn(-c3ccccc3)c(SCC(=O)NC3CCS(=O)(=O)C3)n2)cc1C (centres undefined)	ALDH1A1 inh 14µM (no result: IMPase inh)
Cc1c(NC(=O)c2ccc(COc3ccc4ccccc4c3)o2)c(=O)n(-c2ccccc2)n1C	HPGD inh 35µM, ALDH1A1 inh inconclusive
COc1ccc(C(=O)C2CCCN(Cc3ccc(C#CCCO)cc3)C2)c(OC)c1 (centres undefined)	none (no result: IMPase inh, HPGD inh)
O=C(c1ccc(COc2ccccc2Cl)o1)N1CCN(c2ccccc2)CC1	ALDH1A1 inh inconclusive
COCCNC(=S)N/N=C/c1ccc(OCc2ccc(C(=O)OC)cc2)c(OC)c1	none (no result: IMPase inh)
O=C(CSc1nnc2scc(-c3ccccc3)n12)Nc1nsc(-c2ccccc2)n1	HPGD inh inconclusive, ALDH1A1 inh inconclusive
O=C(NCc1cccnc1)/C(=C\c1ccc(-c2cccc(Cl)c2)o1)S(=O)(=O)c1ccccc1	ALDH1A1 inh inconclusive
Cc1ccccc1N=C1SC(CC(=O)Nc2ccc3ccccc3c2)C(=O)N1Cc1ccccn1 (centres undefined)	none (no result: IMPase inh)
O=C1NCCN(Cc2ccc(Cl)c(F)c2)C1CC(=O)N1CCCCO1 (centres undefined)	ALDH1A1 inh 25µM (no result: IMPase inh, HPGD inh)
Cn1c(N)c(C(=O)COC(=O)CNS(=O)(=O)c2ccc(Cl)c(Cl)c2)c(=O)n(C)c1=O	none (no result: IMPase inh)
COc1ccc(S(=O)(=O)Nc2ccc(F)c(F)c2)cc1Cl	ALDH1A1 inh inconclusive
CCN(CC)S(=O)(=O)c1ccc(N2CCOCC2)c(NC(=O)c2cc(=O)[nH]c3ccccc23)c1	ALDH1A1 inh 14µM (no result: IMPase inh, HPGD inh)
Cc1noc2ncc(C(=O)c3cc(F)ccc3O)cc12	none
COc1ccc(-c2noc(CCC(=O)Nc3ccc(C(F)(F)F)cc3)n2)cc1	none (no result: HPGD inh, ALDH1A1 inh)
COc1ccc([N+](=O)[O-])cc1/C=N/NC(=O)CNC(=O)c1cccc(F)c1	HPGD inh 25µM, ALDH1A1 inh inconclusive
COc1ccc(C2SCC(=O)N2CCc2ccc(OC)c(OC)c2)cc1 (centres undefined)	none (no result: IMPase inh, HPGD inh)
C=C1CC[C@H](O)C/C1=C/C=C1\CCC[C@]2(C)[C@@H]([C@H](C)CCCC(C)(C)O)CC[C@@H]12	none (no result: IMPase inh)
CCOC(=O)c1cnn(-c2cc(C(C)(C)C)nc3c(-c4ccccc4)c(C)nn23)c1N	none
CCCCCC(=O)NNC(=O)Cc1ccc([N+](=O)[O-])cc1	none (no result: IMPase inh, HPGD inh)
COc1ccc(-n2c(=O)c(-c3ccc(F)c(F)c3)nc3cncnc32)cc1	none (no result: IMPase inh, HPGD inh)
CCCC(O)(CCN1CCOCC1)c1ccc(Br)cc1 (centres undefined)	ALDH1A1 inh 5.01µM
CC1(C)CC(C)(O)N(Cc2ccccc2)C(=S)N1 (centres undefined)	none
CCOc1ccc2c(c1)-c1c(ssc1=S)C(C)(C)N2	ALDH1A1 inh inconclusive
CC(C)C[C@H](NC(=O)[C@H](Cc1ccccc1)NC(=O)CNC(=O)CNC(=O)[C@@H](N)Cc1ccc(O)cc1)C(=O)N[C@@H](CCCN=C(N)N)C(=O)N[C@@H](CCCN=C(N)N)C(=O)N[C@@H](CCC(N)=O)C(=O)N[C@@H](Cc1ccccc1)C(=O)N[C@@H](CCCCN)C(=O)N[C@H](C(=O)N[C@H](C(=O)N[C@H](C(=O)O)[C@@H](C)O)C(C)C)C(C)C	none (no result: IMPase inh, HPGD inh)
CC(NC1CCCCC1)C(=O)NN=C(c1ccccc1)c1ccccc1 (centres undefined)	ALDH1A1 inh 3.5µM (no result: IMPase inh, HPGD inh)
COc1ccc2ccccc2c1C1CC(=O)N2CN(C)CSC2=C1C#N (centres undefined)	HPGD inh 6.3µM, ALDH1A1 inh 8.9µM
Cc1cc(NC(=O)c2ccc(Br)c(S(=O)(=O)N3CCCC3)c2)no1	none
COc1ccc(NC(=O)Nc2sc(NS(=O)(=O)c3ccccc3)nc2C)cc1	ALDH1A1 inh 8.91µM (no result: IMPase inh, HPGD inh)
COc1ccc(CC2(CO)CCN(Cc3cccn3-c3ccccn3)CC2)cc1	none (no result: IMPase inh, HPGD inh)
COc1ccc(CCNC(=O)CSc2ccsc2[N+](=O)[O-])c(OC)c1	ALDH1A1 inh 14µM (no result: IMPase inh, HPGD inh)
Cc1ccc(S(=O)(=O)NC2c3cccc4cccc(c34)C2Sc2n[nH]c(N)n2)cc1 (centres undefined)	ALDH1A1 inh 4µM
O=C(CNC(=O)C(c1ccccc1)c1ccccc1)N/N=C/c1ccc(O)c([N+](=O)[O-])c1	ALDH1A1 inh 13µM (no result: IMPase inh)
COc1ccc(C(C(=O)NCC2CCCO2)N(C(=O)CNC(=O)c2cccs2)c2ccc(C)cc2)cc1OC (centres undefined)	none (no result: IMPase inh, HPGD inh)
CC(C)Cc1nc(SCc2cccnc2)c2c(=O)n(C)c(=O)n(C)c2n1	ALDH1A1 inh 7.1µM (no result: IMPase inh, HPGD inh)
CCCCc1ccc(NC(=O)CN2NS(=O)(=O)c3ccccc3C2=O)cc1	ALDH1A1 inh 4µM
CC(C)Cn1c2ccccc2c2cc(C(=O)O)ccc21	none
CCCS(=O)(=O)c1nc(S(=O)(=O)c2ccc(C)cc2)c(N2CCCC2)s1	ALDH1A1 inh 7.94µM
CN(CCO)c1cc(N2CCCCC2)c2nonc2c1[N+](=O)[O-]	ALDH1A1 inh 15.8µM (no result: IMPase inh, HPGD inh)
CSc1nnc(-c2ccco2)c(-c2ccco2)n1	HPGD inh 8.9µM, ALDH1A1 inh 3.5µM
Cc1ccc(C)c(N2CN(Cc3ccco3)CNC2=S)c1	none
O=C(O)CCCCn1cnc2c(=S)nc[nH]c21	none (no result: IMPase inh)
Cc1ccc(C)c2c1[nH]c1ccc([N+](=O)[O-])cc12	none
Cn1c(-c2ccc3c(c2)OCO3)cnc1NCc1ccc(Cl)cc1	HPGD inh inconclusive, ALDH1A1 inh inconclusive
CCSC1=C(C#N)C(c2ccc(Cl)cc2)C2=C(CCCC2=O)N1 (centres undefined)	none
O=C(Cn1c(-c2ccccc2)noc1=O)Nc1ccc(N2CCCCCC2)cc1	ALDH1A1 inh inconclusive
CCc1nc(SCC(=O)N2CCCC2)c2ccccc2n1	none
O=C(CN1CCCC1)NCC12CC3CC(CC(C3)C1)C2	ALDH1A1 inh inconclusive
COc1ccc(CNC(=S)Nc2ccccc2-c2ccccc2)cc1	ALDH1A1 inh 22µM (no result: IMPase inh, HPGD inh)
CCOC(=O)/C(=N\Nc1ccccc1Cl)N1CCN(C)CC1	none
O=C(NP(=O)(N1CCOCC1)N1CCOCC1)C1=C(N2CCOCC2)/C(=C\c2ccccc2)CC1	ALDH1A1 inh 3.55µM (no result: IMPase inh, HPGD inh)
O=C(NCCC1=CCCCC1)C(=O)NCc1ccncc1	none (no result: IMPase inh, HPGD inh)
COc1ccccc1CNc1ncncc1-c1ccccc1OC	none (no result: IMPase inh, HPGD inh)
COc1cc(CN(C2CCCCC2)S(=O)(=O)c2ccc(S(=O)(=O)N(C)C3CCCCC3)cc2)cc(OC)c1OC	ALDH1A1 inh inconclusive (no result: IMPase inh)
COCCN(C(=O)CNC(=O)c1cccs1)C(C(=O)NC1CCCCC1)c1ccco1 (centres undefined)	none
CC(C)Cn1c(N)c(C(=O)CSc2cc(Cl)ccc2Cl)c(=O)n(C)c1=O	none (no result: IMPase inh)
CCOC(=O)c1c(/N=C/c2ccccc2O)sc2c1CCC2	none (no result: HPGD inh)
O=C(c1ccc(Cl)cc1)[C@@H]1[C@@H]2C(=O)N(c3ccccc3)C(=O)[C@@H]2C2c3ccccc3C=NN21 (some centres undefined)	ALDH1A1 inh inconclusive (no result: IMPase inh)
COc1ccc(NC(=O)Cc2ccccc2)cn1	none (no result: IMPase inh, HPGD inh)
CCc1ccc(S(=O)(=O)Nc2ccc3oc(C)c(C(=O)OCCOC)c3c2)cc1	none (no result: HPGD inh, ALDH1A1 inh)
CSc1ccc(CCNC(=O)CSc2ccsc2[N+](=O)[O-])cc1	none
CC(C)C(=O)NC(=S)NCC(=O)c1ccccc1	ALDH1A1 inh inconclusive
CC1(OC(=O)C2CCCC2)C(=O)C=C2C=C(c3ccsc3)N(Cc3ccco3)C=C2C1=O (centres undefined)	ALDH1A1 inh 3.5µM (no result: IMPase inh)
Cn1c(=O)c2c(nc(NNC(=O)C(F)(F)F)n2C)n(C)c1=O	none (no result: IMPase inh, HPGD inh)
Cc1ccccc1OS(=O)(=O)c1cn(C)c(=O)n(C)c1=O	none (no result: IMPase inh, HPGD inh)
CCc1ccc(C(=O)NCc2cnn(C)c2)s1	none (no result: IMPase inh, HPGD inh)
O=C(Nc1cccnc1)c1ccc(S(=O)(=O)c2ccccc2)cc1	none (no result: IMPase inh, HPGD inh)
CC(C)(CSc1ccccn1)NS(=O)(=O)c1ccc(Cl)cc1	ALDH1A1 inh 10µM (no result: IMPase inh)
COc1ccc(NC(=O)CSc2nc3ccsc3c(=O)n2CCCCCC(=O)O)cc1	none (no result: IMPase inh, HPGD inh)
